The values below come from PubChem BioAssay.

Activity calls are given as the source filed them.

In experiment [1] the test system is Wnt5a (protein binding on small-molecule microarray). In words: small molecules binding Wnt5a protein – biophysical, small-molecule microarray, 635/667 nm fluorescence, primary screen (AID 1142).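 Also: fluorescence read at 667 nm with signal to noise per printed feature.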 To be noted: 635 nm fluorescence, higher = more signal.
Experiment [2] in a line: ATP-based viability of Huh7 replicon cells – cell-based, CellTiter-Glo luminescence, basal, 48 h, cytotoxicity control for HCV replication inhibitor project, primary screen (AID 1143).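 Also: Huh7 hepatoma cells carrying a hepatitis C replication reporter with no stimulus; test concentration not given here.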 To be noted: higher = more signal, called active from +8 up or from −8 down.
Experiment [3] is described as follows: basal CRE-LacZ reporter activity in PC12 – cell-based, unstimulated, primary screen (AID 1145). To be noted: no forskolin, luminescence, 4.5 h, higher = more signal, called active from +8 up or from −8 down.
Experiment [4] is described as follows: forskolin-driven CRE-LacZ activity in PC12 – cell-based, CRE-LacZ reporter, forskolin-stimulated, primary screen (AID 1146).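 Also: PC12 cells with 6xCRE LacZ reporter stimulated by forskolin 10 µM; beta-galactosidase reporter signal reflecting CREB driven transcription.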 To be noted: luminescence, 4.5 h, higher = more signal, called active from +8 up or from −8 down.
Experiment [5] concerns the target Streptavidin (Streptomyces avidinii) (UniProt P22629). In words: compounds binding control protein streptavidin – biophysical, small-molecule microarray, 635/667 nm fluorescence, artefact control for SMM compound annotation, primary screen (AID 1147).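 Also: signal reflects streptavidin binding to arrayed compounds as a control protein.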 To be noted: higher = more signal.
Experiment [6] is described as follows: probe aInhba binding on compound microarray – biochemical, small-molecule microarray, 635/667 nm fluorescence, primary screen (AID 1148).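 Also: score merges 667nm spot fluorescence with signal-to-noise for antibody binding to printed compounds.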 To be noted: higher = more signal.
Experiment [7] concerns the target Torsin-1A (Homo sapiens) (UniProt O14656). In words: TOR1A wild-type binding on microarray – cell lysate, small-molecule microarray, lysate, 635/667 nm, primary screen (AID 1149). To be noted: COS7 hTOR1A-WT lysate, 635 nm fluorescence, higher = more signal.
Experiment [8] shares this target. Nature of the experiment: torsin A mutant lysate binding on microarrays – cell lysate, small-molecule microarray, COS7 lysate, 635/667 nm fluorescence, primary screen (AID 1150).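 Also: score pools 667 nm emission and signal to noise measuring lysate protein binding.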 To be noted: COS7 hTOR1A mutant lysate, 635 nm fluorescence, higher = more signal.
For experiment [9], the system named is Sonic hedgehog protein (Shh). Nature of the experiment: Sonic hedgehog microarray binding compounds – biochemical, small-molecule microarray, 635/667 nm fluorescence, primary screen (AID 1151).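 Also: Shh protein binding to compounds spotted on small-molecule microarray slides; score combines spot fluorescence intensity with signal-to-noise across triplicate slides.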 To be noted: 635 nm fluorescence, higher = more signal.
Experiment [10] in a line: optical density shifts of acrAB sulA E. coli – strain DRC41, OD650, 48 h, E. coli filamentation inducer project, primary screen (AID 1152).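 Also: E. coli MC1000 strain DRC41 lacking acrAB efflux pump and sulA.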 To be noted: higher = more signal, called active from +8 up or from −8 down.
Experiment [11] can be described thus: probe aLefty1 binding on compound microarray – biochemical, small-molecule microarray, 635/667 nm fluorescence, primary screen (AID 1153).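 Also: score merges spot fluorescence with signal-to-noise ratio from the scanned slide images.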 To be noted: higher = more signal.
The nature of experiment [12]: plasmodial surface anion channel blockers, osmotic lysis – cell-based, P. falciparum Indochina, OD700, 1 h, primary screen (AID 1154). To be noted: P. falciparum Indochina infected RBC osmotic lysis, higher = more signal, called active from +8 up or from −8 down.
Experiment [13] is described as follows: plasmodial surface anion channel blockers, osmotic lysis – cell-based, P. falciparum Indochina, OD700, 2 h, primary screen (AID 1155).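 Also: lysis reports solute entry through the parasite surface anion channel PSAC.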 To be noted: P. falciparum Indochina infected erythrocytes, higher = more signal, called active from +8 up or from −8 down.
Experiment [14] in a line: changes in parasitized red cell lysis, either direction – P. falciparum Indochina, OD700, 3 h, PSAC antagonist project, primary screen (AID 1156). To be noted: P. falciparum-infected erythrocytes, osmotic lysis, higher = more signal, called active from +8 up or from −8 down.
A short description of experiment [15]: plasmodial surface anion channel blockers, osmotic lysis – cell-based, P. falciparum Indochina, OD700, 18 h, primary screen (AID 1157). To be noted: P. falciparum Indochina infected erythrocytes, osmotic lysis OD700, 18 h; higher = more signal, called active from +8 up or from −8 down.
Experiment [16] is described as follows: S6 kinase pathway phospho-S6 level changes – cell-based, A549, cytoblot, luminescence, serum-stimulated, primary screen (AID 1158).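 Also: serum-stimulated A549 lung adenocarcinoma cells; signal is phosphorylated S6 detected by cytoblot immunostaining with HRP secondary.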 To be noted: 5 h, higher = more signal.
Experiment [17] addresses NADPH oxidase 2 (Homo sapiens) (UniProt P04839). In words: compounds shifting NOX2 Amplex Red fluorescence – cell-based, HEK293-NOX2, PMA-stimulated, NOX inhibitor project, primary screen (AID 1159). Also: test concentration not given here. To be noted: 45 min, higher = more signal, called active from +8 up or from −8 down.
In experiment [18] the target is NADPH oxidase 4 (Homo sapiens) (UniProt Q9NPH5). In words: compounds shifting NOX4 Amplex Red fluorescence – cell-based, HEK293-NOX4, tetracycline-induced, NOX inhibitor project, primary screen (AID 1160). To be noted: HEK293-NOX4, Amplex Red H2O2 fluorescence, 45 min; higher = more signal, called active from +8 up or from −8 down.
Chain of NADPH oxidase 4 (Homo sapiens) (Q9NPH5 whole entry, looked up): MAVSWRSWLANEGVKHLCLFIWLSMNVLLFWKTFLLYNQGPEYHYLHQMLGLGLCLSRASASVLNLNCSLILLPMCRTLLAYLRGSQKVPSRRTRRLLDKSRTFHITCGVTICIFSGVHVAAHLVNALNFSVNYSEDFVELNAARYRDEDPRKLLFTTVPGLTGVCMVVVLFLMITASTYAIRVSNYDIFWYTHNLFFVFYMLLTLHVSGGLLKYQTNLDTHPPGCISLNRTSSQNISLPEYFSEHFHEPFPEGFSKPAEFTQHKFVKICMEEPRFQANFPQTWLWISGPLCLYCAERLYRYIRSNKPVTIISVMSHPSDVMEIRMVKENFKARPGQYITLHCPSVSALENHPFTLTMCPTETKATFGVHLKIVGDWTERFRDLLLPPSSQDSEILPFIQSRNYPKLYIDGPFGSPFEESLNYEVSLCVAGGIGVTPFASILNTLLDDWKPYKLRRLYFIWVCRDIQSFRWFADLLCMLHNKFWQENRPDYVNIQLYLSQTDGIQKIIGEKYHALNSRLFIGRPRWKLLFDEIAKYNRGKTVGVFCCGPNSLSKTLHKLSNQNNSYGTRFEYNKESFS
Experiment [19] deals with NADPH oxidase 5 (Homo sapiens) (UniProt Q96PH1). Nature of the experiment: compounds shifting NOX5 Amplex Red fluorescence – cell-based, HEK293-NOX5, NOX inhibitor project, primary screen (AID 1161). To be noted: HEK293-NOX5, ionomycin, 45 min, higher = more signal.
Chain of NADPH oxidase 5 (Homo sapiens) (Q96PH1 whole entry, looked up): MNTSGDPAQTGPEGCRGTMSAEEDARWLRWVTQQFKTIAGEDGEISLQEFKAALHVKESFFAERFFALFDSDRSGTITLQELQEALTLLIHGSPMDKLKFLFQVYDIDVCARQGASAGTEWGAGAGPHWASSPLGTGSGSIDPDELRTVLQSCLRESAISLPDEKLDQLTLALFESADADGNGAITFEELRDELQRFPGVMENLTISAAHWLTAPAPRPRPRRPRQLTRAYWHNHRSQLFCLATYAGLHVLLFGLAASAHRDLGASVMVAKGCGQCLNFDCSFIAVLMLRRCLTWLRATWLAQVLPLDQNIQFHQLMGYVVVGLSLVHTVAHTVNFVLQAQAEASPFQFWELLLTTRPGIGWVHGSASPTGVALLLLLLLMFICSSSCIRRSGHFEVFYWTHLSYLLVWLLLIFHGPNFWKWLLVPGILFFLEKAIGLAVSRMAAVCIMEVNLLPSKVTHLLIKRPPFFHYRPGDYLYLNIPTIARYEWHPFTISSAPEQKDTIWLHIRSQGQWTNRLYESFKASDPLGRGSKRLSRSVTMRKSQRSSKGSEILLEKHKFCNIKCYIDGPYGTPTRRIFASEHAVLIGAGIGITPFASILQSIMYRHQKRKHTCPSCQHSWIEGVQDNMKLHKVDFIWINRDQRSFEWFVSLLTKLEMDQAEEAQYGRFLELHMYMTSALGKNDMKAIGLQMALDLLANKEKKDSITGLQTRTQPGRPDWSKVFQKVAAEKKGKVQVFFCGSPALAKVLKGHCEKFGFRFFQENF
Experiment [20] is described as follows: compound effects on lung adenocarcinoma cell viability – A549, calcein-AM fluorescence, 48 h, basal, profiling panel (AID 1162). Also: test concentration not given here. To be noted: higher = more signal.

Chain of Streptavidin (Streptomyces avidinii) (P22629 whole entry, looked up): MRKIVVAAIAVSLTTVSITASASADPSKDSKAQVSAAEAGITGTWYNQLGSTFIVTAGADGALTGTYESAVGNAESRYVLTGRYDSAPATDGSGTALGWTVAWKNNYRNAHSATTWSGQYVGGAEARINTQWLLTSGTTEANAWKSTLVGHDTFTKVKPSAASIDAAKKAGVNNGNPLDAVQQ
Chain of NADPH oxidase 2 (Homo sapiens) (P04839 whole entry, looked up): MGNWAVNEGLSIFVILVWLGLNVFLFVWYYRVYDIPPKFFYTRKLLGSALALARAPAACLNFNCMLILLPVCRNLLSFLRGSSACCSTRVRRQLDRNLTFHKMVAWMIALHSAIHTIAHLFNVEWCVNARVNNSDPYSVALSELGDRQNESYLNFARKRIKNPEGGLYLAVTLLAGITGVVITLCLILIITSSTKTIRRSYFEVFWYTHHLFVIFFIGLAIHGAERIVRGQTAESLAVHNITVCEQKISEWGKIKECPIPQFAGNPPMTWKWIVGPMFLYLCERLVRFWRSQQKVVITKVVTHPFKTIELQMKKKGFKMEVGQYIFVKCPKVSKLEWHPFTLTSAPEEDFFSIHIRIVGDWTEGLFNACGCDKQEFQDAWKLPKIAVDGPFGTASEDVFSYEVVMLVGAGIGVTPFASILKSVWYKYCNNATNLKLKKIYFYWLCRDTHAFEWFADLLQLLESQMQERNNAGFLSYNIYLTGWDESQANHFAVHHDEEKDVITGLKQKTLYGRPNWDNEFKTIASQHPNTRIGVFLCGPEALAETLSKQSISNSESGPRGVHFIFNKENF
Chain of Torsin-1A (Homo sapiens) (O14656 whole entry, looked up): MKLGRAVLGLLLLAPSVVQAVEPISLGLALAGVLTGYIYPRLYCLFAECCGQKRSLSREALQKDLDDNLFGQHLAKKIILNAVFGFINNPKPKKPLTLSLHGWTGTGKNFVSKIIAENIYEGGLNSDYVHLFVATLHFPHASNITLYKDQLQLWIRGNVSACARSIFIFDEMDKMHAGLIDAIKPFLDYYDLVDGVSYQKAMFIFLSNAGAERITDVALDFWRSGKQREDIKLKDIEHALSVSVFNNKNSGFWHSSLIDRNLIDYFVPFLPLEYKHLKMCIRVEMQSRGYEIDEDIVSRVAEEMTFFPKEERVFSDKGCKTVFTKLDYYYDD

Take `C=CCC(OC(C)=O)[C@@H]1[C@@H](N(Cc2cc3ccccc3o2)C(=O)c2ccc(-c3ccccc3)cc2)c2cc(OCCCO)ccc2N1C(=O)c1ccc(-c2ccccc2)cc1` (stereo not given in full): the composite z-score is 0.0258 in experiment [1]; -0.0123 in experiment [5]; 0.0497 in [6]; -0.347 in [7]; 0.244 in experiment [8]; 0.224 in experiment [9]. The same compound yielded a composite z-score in experiment [11] of 0.0038. Moreover, the z-score is 0.267 (inactive) in experiment [2]; 0.6 (inactive) in experiment [3]; -0.625 (inactive) in experiment [4]; 2.06 (inactive) in experiment [10]; -0.0828 (inactive) in [12]; 0.179 (inactive) in experiment [13]. Further, the z-score in experiment [14] was -0.0582 (inactive); in experiment [15], -0.0337 (inactive); in [16] it was 0.436; in experiment [17], 0.989 (inactive); in experiment [18], -1.13 (inactive); in [19], 0.786. In [20], the z-score was 0.0525.
With `COc1ccc([Si](C)(C)[C@@H]2[C@@H](CC(=O)N3CCC[C@H]3CO)O[C@]3(C(=O)N(Cc4ccc(N5CCC5=O)cc4)c4ccccc43)[C@H]2C)cc1`, the composite z-score in [1] turned out to be 0.0507; in [5], 0.761; in [6], 0.027; in experiment [7], 0.572; in [8] it was 0.409; in experiment [9], 1.55. The compound further had a composite z-score in [11] of 0.156. The z-score was -1.8 (inactive) in experiment [2]; 0.861 (inactive) in experiment [3]; -1.19 (inactive) in [4]; 0.436 (inactive) in [10]; 7.47 (inactive) in experiment [12]; 1.49 (inactive) in experiment [13]. Also, the z-score in experiment [14] was -0.836 (inactive); in [15], 0.77 (inactive); in [16] it was 0.127; in [17] it was 2.99 (inactive); in [18] it was 1.58 (inactive); in [19], 4.86. Also, the z-score in experiment [20] was -0.639.
In the case of `CC(C)C[C@@H]1NC(=O)[C@H]2C[C@@H](C(=O)NCCCC[N+](C)(C)C)[C@@H](c3cccc(OCCO)c3)N2C1=O`, the composite z-score is 0.223 in [1]; -0.429 in experiment [5]; -0.1 in [6]; 2.05 in experiment [7]; 0.629 in experiment [8]; 2.03 in [9]. Besides, the composite z-score in experiment [11] was -0.243. In addition, the z-score in experiment [2] is -1.01 (inactive); in experiment [3] it was -0.26 (inactive); in experiment [4], -1.21 (inactive); in [10], 0.512 (inactive); in experiment [12], 2.25 (inactive); in experiment [13], -1.73 (inactive). In addition, the z-score is -2.51 (inactive) in [14]; -2.05 (inactive) in [15]; 0.251 in [16]; -1.8 (inactive) in [17]; -0.815 (inactive) in experiment [18]; -1.49 in experiment [19]. Also, the z-score in experiment [20] is 1.01.
Regarding `COc1c(C)cc(-c2cc3c(c(CCc4ccccc4)n2)[Si](C(C)C)(C(C)C)OC3)cc1C`, the composite z-score in experiment [1] is -0.0652; in [5], -0.0683; in experiment [6], 0.0659; in experiment [7], 0.367; in [8], 0.362; in experiment [9] it was 0.981. Besides, the composite z-score in [11] was 0.112. For the same compound, the z-score is 0.236 (inactive) in [2]; 0.12 (inactive) in [3]; -0.867 (inactive) in experiment [4]; 2.56 (inactive) in experiment [10]; 1.18 (inactive) in experiment [12]; -0.803 (inactive) in experiment [13]. In addition, the z-score in experiment [14] is -0.428 (inactive); in [15], -1.57 (inactive); in experiment [16], 0.663; in experiment [17], 0.726 (inactive); in experiment [18], 0.907 (inactive); in experiment [19], -0.11. Further, the z-score in [20] is 0.483.
Regarding `C=C(/C(=C/C[C@H](OC(C)=O)c1cccc(OCCO)c1)c1cc(C(=O)OC)ccc1OC)C(C)C`, the composite z-score in [1] was -0.0431; in experiment [5], -0.948; in experiment [6], -0.128; in experiment [7], -0.0282; in experiment [8], -0.193; in [9], 0.237. Further, in experiment [11], the composite z-score was -0.191. The z-score was -0.802 (inactive) in experiment [2]; 11.7 (active) in experiment [3]; -1.02 (inactive) in [4]; 1.81 (inactive) in experiment [10]; 6.36 (inactive) in [12]; 1.29 (inactive) in [13]. Besides, the z-score was 2.46 (inactive) in experiment [14]; 0.576 (inactive) in experiment [15]; -0.228 in experiment [16]; 2.19 (inactive) in experiment [17]; 1.84 (inactive) in experiment [18]; -1.06 in [19]. Besides, in experiment [20], the z-score was 1.75.
